Screening results deposited in PubChem BioAssay by National Center for Advancing Translational Sciences (NCATS).
A selection: hits, their analogues and other compounds. The true share with any hit is near 10%.
JMJD2A Tudor inh = inhibitors of human JMJD2A Tudor domain; O75164; actives 4.4% (n = 390,000); AlphaScreen JMJD2A-Tudor / H3K4me3 peptide binding; Potency, µM (top dose mostly 114 µM), for the others: top-dose activity change, negative = inhibition, usual class: inhibitors; note: potency is the fitted concentration of half-maximal effect; % is set by controls: 0 for no effect and ±100 for the full control effect; nearly all actives have a fitted effect of over 50% in size
CtBP-E1A blk = inhibitors of CtBP/E1A interaction | activity change, % (no concentration beside the values) | AlphaScreen GST-E1A/His-CtBP binding, 1536-well; stronger effect = lower value | actives 0.49% (n = 340,000); in the data active = activity change below about -65%; inconclusive = mostly about -30% to -63%; note: % is set by controls: 0 for no effect and ±100 for the full control effect
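AlphaScreen with 125 nM GST-E1A and 125 nM His-CtBP (5X stocks) in Tris pH 8.0, 300 mM NaCl, BSA, Tween 20, TCEP. Compounds preincubated 2 h at 37 deg C, then glutathione donor/nickel acceptor beads added for 1 h at 37 deg C in dark.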
G9a inh = inhibitors of human histone lysine methyltransferase G9a; G9a H3K9 monomethylation, AlphaScreen, 2 h; Potency, µM (titrated, usually from 102 µM), for inactives: top-dose activity, negative = inhibition, hits mostly inhibitors; actives 8.8% (n = 350,000); AID 504332; note: potency is the fitted concentration of half-maximal effect; % is set by controls: 0 for no effect and ±100 for the full control effect; nearly all actives have a fitted effect of over 75% in size
Target sequence (Q96KQ7 913-1193 limits assumed): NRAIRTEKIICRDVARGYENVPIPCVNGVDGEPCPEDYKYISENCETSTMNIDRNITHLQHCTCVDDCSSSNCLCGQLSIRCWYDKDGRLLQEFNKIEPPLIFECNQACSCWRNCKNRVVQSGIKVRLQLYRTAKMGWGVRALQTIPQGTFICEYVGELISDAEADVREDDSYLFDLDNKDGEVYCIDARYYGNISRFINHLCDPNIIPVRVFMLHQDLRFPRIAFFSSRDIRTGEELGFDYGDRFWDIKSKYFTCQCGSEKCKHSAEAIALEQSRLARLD
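G9a (20 nM) was preincubated 15 min with compound, then reacted 2 h at room temperature with 500 nM biotin-H3K9 peptide and 20 µM SAM. Monomethyl-H3K9 detected by AlphaScreen using anti-H3K9me1 antibody.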
Six1-Eya2 blk = blocks human Six1 binding to Eya2 | Q15475+O00167 | AlphaScreen GST-Six1/His-Eya2 binding, biochemical; stronger effect = lower value | activity change, % (no concentration beside the values) | actives 0.56% (n = 360,000); in the data active = activity change below about -65%; inconclusive = mostly about -30% to -63%; note: % is set by controls: 0 for no effect and ±100 for the full control effect
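Homogeneous AlphaScreen proximity assay pairing GST-Six1 with His-tagged Eya2 (added as 5X mix: 250 nM and 500 nM) in 50 mM Tris pH 8.0, 300 mM NaCl, 1 mM TCEP. Glutathione donor and nickel acceptor beads; 1 h, 37 °C, dark.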
BAZ2B block = blocks human BAZ2B. Q9UIF8. AlphaScreen BAZ2B-H3K14Ac peptide displacement. actives 4.4% (n = 360,000). Potency, µM (doses to about 114 µM), inactives show at the highest dose activity change, negative = inhibition, hits mostly inhibitors; note: potency is the fitted concentration of half-maximal effect; % is set by controls: 0 for no effect and ±100 for the full control effect; nearly all actives have a fitted effect of over 60% in size
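AlphaScreen luminescence quantifies BAZ2B engagement of H3K14Ac peptide; the protein and biotinylated peptide are both at 50 nM final, buffer PBS pH 7.4 with 0.01% Tween-20, all steps at room temperature.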
HP1b chromo inh = inhibitors of HP1-beta chromodomain binding to methylated histone tails | P83916 | AlphaScreen HP1-beta / biotin-H3K9me3 peptide binding | Potency, µM (top dose mostly 114 µM), for inactives: at the highest dose activity change, negative = inhibition, most hits filed as inhibitors | actives 0.56% (n = 390,000); note: potency is the fitted concentration of half-maximal effect; nearly all actives have a fitted effect of over 70% in size
Target sequence (P83916 whole entry, looked up): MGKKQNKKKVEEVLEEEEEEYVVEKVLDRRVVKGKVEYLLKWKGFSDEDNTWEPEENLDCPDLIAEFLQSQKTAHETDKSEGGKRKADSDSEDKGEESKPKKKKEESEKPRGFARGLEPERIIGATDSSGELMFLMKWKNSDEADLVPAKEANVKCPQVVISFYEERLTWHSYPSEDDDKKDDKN
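HP1-beta protein (50 nM final) preincubated 30 min at room temperature with biotinylated H3(1-18)K9me3 peptide (50 nM) in PBS pH 7.4, 0.01% Tween-20, then compound added for 30 min. AlphaScreen streptavidin donor/nickel chelate acceptor beads (10 ug/mL final), 30 min dark, luminescence read.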
* hit, by the source's call; ? = inconclusive; / = no result shown; ! = not confirmed by another sample; [ ] = remark or other dose. Unless noted, calls come from the whole dose curve; as a rule, active = well fitted inhibition curve with a large enough effect; inconclusive = small, poorly fitted or top-dose-only effect; inactive = no such curve, though single readings can be large or run the other way.

SMILES	JMJD2A Tudor inh	CtBP-E1A blk	G9a inh	Six1-Eya2 blk	BAZ2B block	HP1b chromo inh
Nc1ccc(N2CCN(Cc3ccccc3Cl)CC2)c(Cl)c1	-8%[11.4 µM]	-20	?	-20	45µM*	?
CC(C)c1c(CN(C)[C@@H](C)Cc2ccccc2)n(C)n(-c2ccccc2)c1=O	/	/	4%[5.15 µM]	/	/	/
C[C@@H]1C[C@H]2OC(=O)C3(CO3)[C@H]2[C@H](O)[C@]2(C)C(=O)C3OC3[C@@H]12 (stereo partly drawn)	/	/	11%[59 µM]	/	6%	/
COc1ccc(C[C@H]2c3cc(OC)c(OC)cc3CCN2C)cc1OC	/	/	16%[21.5 µM]	/	/	/
O=C(c1csnn1)N1CCC2(CC1)CN(Cc1ccncc1)C2	/	/	12%[12.7 µM]	/	/	/
CC1CC[C@@]2(OC1)OC1C(O)C3C4CC[C@H]5CC(O[C@@H]6O[C@@H](CO)[C@H](OC7OC(CO)C(O)C(OC8OCC(O)C(O)[C@H]8O)[C@@H]7O[C@@H]7OC(CO)[C@H](O)[C@@H](O[C@@H]8OC(CO)C(O)C(O)C8O)C7O)C(O)C6O)C(O)C[C@]5(C)C4CC[C@]3(C)C1C2C (stereo partly drawn)	/	/	5%[2.33 µM]	/	/	/
COc1ccc(OCC(=O)N2CCN(Cc3ccc4c(c3)OCO4)CC2)cc1	-6%	-11	5%	-9	-9%	13%
COc1ccc2c(c1)CC1(CN2C)C(=O)NC(=O)N(CCc2ccccc2)C1=O (stereo not drawn)	-32%	-2	11µM*	-2	?	38%
CC1CCCN(CC(=O)c2ccc(Cl)c(Cl)c2)C1 (stereo not drawn)	-6%	11	25µM*	-4	?	65%
COc1cccc(CNCCc2ccc(F)cc2)c1	?	/	-19%	3	40µM*	4%
c1ccc(CCNCc2ccccc2)cc1	-9%	-2	6%	10	3%	15%
O=[N+]([O-])c1ccccc1	/	/	28%[59 µM]	/	/	/
CC(C)(C)NC[C@H](O)c1cc(Cl)c(N)c(Cl)c1	/	/	20%[21.5 µM]	/	/	/
O=C(O)CCn1cc(C=C2C(=O)NC(=S)NC2=O)c(-c2cc3ccccc3oc2=O)n1	89µM*	0	11µM*	-23	50µM*	-13%
Cc1cc(-n2c(/C=C/c3cccs3)nc3ccccc3c2=O)ccc1Br	?	/	-31%[59 µM]	/	?	8%
c1ccc(CN2CCNCC2)nc1	45µM*	-4	35µM*	-25	71µM*	10%
CC(Oc1ccc(Br)cc1)C(=O)N(Cc1nc(-c2ccccc2)no1)C(C)C (stereo not drawn)	16%	/	-5%[59 µM]	/	14%	47%
CC[C@H]1CC2CN3CCc4c([nH]c5cc(OC)ccc45)[C@](C(=O)OC)(C2)[C@H]13	40µM*	-24	/	-28	/	-27%
S=c1[nH]c2ccccc2[nH]1	?	9	13µM*	3	-12%	-5%
O=[N+]([O-])c1ccc(O[C@@H]2O[C@H](CO)[C@@H](O)[C@H](O)[C@H]2F)c([N+](=O)[O-])c1	/	/	24µM*!	/	/	/
C=CC1CN2CCC1CC2C(OC(=O)OCC)c1ccnc2ccc(OC)cc12 (stereo not drawn)	/	/	-24%[2.33 µM]	/	/	/
COc1ccccc1OC(C)C(=O)N1CCC(Cc2ccccc2)CC1 (stereo not drawn)	-16%	0	50µM*	1	-26%	-18%
S=c1[nH]nc(-c2ccco2)n1-c1cccc2ccccc12	40µM*	-5	?	4	-6%	13%
CCCCCCC[n+]1ccc(-c2cc[n+](CCCCCCC)cc2)cc1	?	-2	4.5µM*	13	79µM*	3%
C=C/C(=C/C(=O)C[C@H](C)C[C@@H](C)CC[C@H](O)[C@H](C)C(=O)C[C@@H](O)[C@H](C)[C@@H](C)OC(=O)C[C@@H](O)C1=C(C)C(=O)OC1=O)CC	/	/	-42%[2.33 µM]	/	/	/
CCCCCSc1cc(OC)c(CCNC)cc1OC	?	-23	?	?	?	-38%
